Source: PubChem
Mtb UGM inh: inhibitors of M. tuberculosis UDP-galactopyranose mutase; P9WIQ1; purified UGM, fluorescence polarization probe displacement; inhibition, % at 10 µM; actives 0.06% (n = 320,000); AID 504406; in the data active = inhibition above about 10%, passing the limit was not always enough; inconclusive = no clear call, values can overlap the other calls
Mtb bLac sens: beta-lactam sensitization of Mtb H37Rv. M. tuberculosis H37Rv growth with meropenem, percent inhibition. inhibition, % at 25 µM. actives 0.27% (n = 330,000); call rule not given here;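 also: growth measured after seven days incubation then overnight dye step; 0% = bacteria only wells and 100% = bacteria with antibiotic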
FBA Mtb inh: inhibits M. tuberculosis FBA enzyme | purified M. tuberculosis FBA, fluorescence read-out | actives 2.3% (n = 360,000) | P9WQA3 | inhibition, % at 1 µM;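 also: 0% = vehicle and 100% = reference inhibitor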
RecA intein inh: blocks M. tuberculosis RecA intein splicing | P9WHJ3 | cell-free RecA intein splicing, fluorescence | inhibition, % (concentration not given with the values) | actives 0.75% (n = 290,000) | AID 2221; in the data active = inhibition above about 30%; inconclusive = no clear call, values can overlap the other calls;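 also: 0% = vehicle wells and 100% = reference inhibitor control wells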
GDH-TPI counter-1: inhibits GDH-TPI coupling enzymes, artifact for Mtb FBA screen | GDH-TPI coupled enzyme counterscreen, NADH absorbance | inhibition, % at 4.8 µM | actives 1.2% (n = 360,000) | AID 588335; in the data active = inhibition above about 30%;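 also: 0% = DMSO wells and 100% = wells lacking the enzyme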
Rv3671c inh: inhibitors of M. tuberculosis serine protease Rv3671c; P9WHR9; inhibition, % at 5.96 µM; actives 0.048% (n = 320,000); in the data active = inhibition above about 38%;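 also: extracellular domain of Rv3671c used as enzyme; 0% = enzyme with DMSO and 100% = no enzyme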
Target sequence (P9WHR9 whole entry, looked up, the tested form may be a part): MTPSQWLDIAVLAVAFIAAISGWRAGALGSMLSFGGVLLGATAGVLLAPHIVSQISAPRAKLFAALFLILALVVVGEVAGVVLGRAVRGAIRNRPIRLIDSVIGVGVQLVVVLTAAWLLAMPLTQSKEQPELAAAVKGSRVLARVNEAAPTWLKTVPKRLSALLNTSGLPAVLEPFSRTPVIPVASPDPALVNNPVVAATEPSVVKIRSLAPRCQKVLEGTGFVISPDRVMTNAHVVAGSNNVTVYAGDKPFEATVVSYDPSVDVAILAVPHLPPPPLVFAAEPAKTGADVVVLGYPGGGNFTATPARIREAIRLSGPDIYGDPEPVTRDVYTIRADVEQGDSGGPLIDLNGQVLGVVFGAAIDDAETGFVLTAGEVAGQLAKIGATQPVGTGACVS
Mtb FBA confirm: Mtb FBA inhibition, confirmed; shares compounds with FBA Mtb inh; AID 651616; purified M. tuberculosis FBA, fluorescence read-out; actives 78% (n = 5,600); inhibition, % at 1 µM;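 also: 0% = vehicle wells and 100% = reference inhibitor wells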
GDH-TPI counter-2: counter-screen for M. tuberculosis FBA inhibitors: GDH-TPI coupled enzyme inhibition; inhibition, % at 1 µM; shares compounds with FBA Mtb inh; GDH-TPI coupled enzyme counterscreen, fluorescence; actives 81% (n = 5,600); in the data active = inhibition above about 10%
* marks the source's active call; other numbers are inactive results; i = inactive; u = inconclusive; x = not tested or not shown; + = active, no number. Most compounds without a hit are left out; they make up all but 4% or so of the library. Rule as the data show it, unless noted: active = inhibition above about 27%; inactive = the rest.

SMILES	Mtb UGM inh	Mtb bLac sens	FBA Mtb inh	RecA intein inh	GDH-TPI counter-1	Rv3671c inh	Mtb FBA confirm	GDH-TPI counter-2
O=C(COc1ccc2c(-c3ccccc3)cc(=O)oc2c1)Nc1cccnc1	1	10	0	0	5	0	x	x
CC1(C)CCC[C@]2(C)[C@H]3Cc4cc(O)ccc4O[C@]3(C)CC[C@@H]12	1	6	1	x	-1	-3	x	x
Cc1c(Cl)c([N+](=O)[O-])nn1Cc1ccc(C(=O)N/N=C\c2ccccn2)o1	2	-1	2	x	15	-5	x	x
Cc1ccc(C(=O)/C=C/NCc2ccc(F)cc2)cc1	1	3	1	-1	26	-7	x	x
CCOc1c2ccc(C(=O)NCCCCc3ccccc3)cc2nn1CC	3	-4	48*	4	11	0	5	-1
O=C(COc1ccccc1)N=C1SC2CS(=O)(=O)CC2N1Cc1ccccc1 (configuration not stated)	-1	-4	-2	3	0	-5	x	x
CCN(C(=O)COC(=O)c1oc2ccc(OC)cc2c1C)C1CCCCC1	2	0	30*	0	-2	3	103*	78*
Cc1cc(OCC(=O)NCc2ccccn2)c2c(C)c(Cc3ccccc3)c(=O)oc2c1	-1	-1	21	0	2	-16	x	x
COC(=O)C1(C)Nc2ccccc2C(=O)N1c1ccccc1C (configuration not stated)	0	-2	52*	1	16	2	102*	71*
CCn1nc2cc(C(=O)NCCc3cccs3)ccc2c1OC	-2	2	41*	-4	4	-1	+	196*
c1ccc(Nc2cccc3c(Nc4ccccc4)cccc23)cc1	1	6	28*	16	11	7	36*	34*
CCN(CC)c1ccc2c(C)c(CN3CCOCC3)c(=O)oc2c1	2	2	88*	i	17	-4	-3	-5
CSc1cccc(NC(=O)CCCn2c(=O)c3cccn3c3cccnc32)c1	1	8	2	-5	4	-13	x	x
CCOc1cc(S(=O)(=O)N(CC)CC)c(OCC)cc1-n1cnnn1	x	8	28*	-1	10	4	193*	137*
O=C(CSc1nc(=O)n2ccccc2n1)NC1CCCCC1	-2	-8	8	3	16	0	x	x
CN1CCCc2cc3c(C(F)(F)F)cc(=O)oc3nc21	1	-1	30*	-430	8	4	130*	111*
NC1=NC(=O)/C(=C\c2cccnc2)S1	-1	-3	1	2	20	9	x	x
O=C1Cn2c(nc3ccccc32)-c2ccccc2N1	0	4	4	0	7	-18	x	x
COC(=O)C[C@H]1C[C@@H]2c3cc(NC(=O)NC4CCCC4)ccc3O[C@@H]2[C@@H](CO)O1	x	x	1	x	0	x	x	x
CCOCCCNC(=S)Nc1ccc2nc(N3CCOCC3)cc(C)c2c1	-1	22	32*	-16	-3	-12	+	+
CCCCNc1nc2sc3c(c2c(=O)n1-c1cccc(Cl)c1)CCN(C)C3	1	19	52*	-6	21	0	190*	140*
CCc1nc2c(OCC(=O)c3ccc(Cl)cc3Cl)cccn2c1N(C)C(=O)COc1ccccc1	x	x	0	x	1	x	x	x
Cc1nc2cc(-c3ccccc3)[nH]n2c(=O)c1C	-1	-10	33*	-2	6	0	95*	62*
COc1ccc(C(=O)N/C(=C/c2cccs2)C(=O)NC(C)(C)C)cc1OC	1	10	1	1	2	1	x	x
CCC(C)(C)C(=O)Nc1ncc(S(=O)(=O)c2ccc([N+](=O)[O-])cc2)s1	3	89	76*	0	-3	2	4	-1
SMILES	Mtb UGM inh	Mtb bLac sens	FBA Mtb inh	RecA intein inh	GDH-TPI counter-1	Rv3671c inh	Mtb FBA confirm	GDH-TPI counter-2
COCCCNC(=S)Nc1ccc2nc(N3CCOCC3)cc(C)c2c1	4	-4	20	-1	11	-4	x	x
CCNC(=O)C1(C)CCCN(C(=O)c2ccc(C(F)(F)F)nc2C)C1 (configuration not stated)	x	x	-2	x	3	x	x	x
O=C(Nc1ccc(-c2nc3ncccc3o2)cc1)c1ccco1	2	3	27*	0	45*	-15	58*	50*
COc1ccc(CCN2CC(C(=O)N3CCSCC3)CCC2=O)cc1 (configuration not stated)	-4	-2	0	-2	-7	1	x	x
CCOC(=O)C1=C(COC(=O)C2CC(=O)N(c3ccccc3CC)C2)NC(=O)NC1C (configuration not stated)	x	x	-1	x	4	x	x	x
Cc1nc2c(=O)n(C)c(=O)n(C)c2nc1Cl	-2	100	39*	45*	6	11	63*	44*
COc1ccc(C2=Nn3c(nnc3C(F)(F)F)SC2)cc1	0	8	1	1	9	11	x	x
COc1cc(OC)cc(C(=O)N[C@H](C(=O)Nc2c(C)n(C)n(-c3ccccc3)c2=O)C(C)C)c1	0	-2	0	x	-5	-2	x	x
CCOC(=O)c1ccc2ncc(C(=O)OCC)c(NCc3ccco3)c2c1	2	62	62*	0	18	-20	8	1
COc1cc(/C=C/C(=O)OCC(=O)N(CC(C)C)c2c(N)n(Cc3ccccc3)c(=O)[nH]c2=O)ccc1O	x	x	4	x	24	x	x	x
O=c1oc(CCCO)cc2ccc(C#Cc3cccnc3)cc12	-1	2	53*	x	17	-6	45*	37*
CCc1cc(=O)oc2cc(OCC=C(C)C)ccc12	1	-2	36*	2	4	-4	35*	30*
N#Cc1cc2cc3c(cc2nc1NCCNC(=S)NCCCN1CCOCC1)OCO3	2	-5	69*	-107	-3	0	133*	111*
CCNC(=O)/C(C#N)=C/c1c(N2CCOCC2)nc2ccccn2c1=O	-2	5	42*	-73	5	2	176*	136*
CC(=O)c1cccc(NC(=O)COC(=O)c2n[nH]c3ccccc23)c1	1	-6	-2	-1	-3	1	x	x
